# PubChem BioAssay (NCI)
# Compounds without any hit were thinned out: in the full panel of roughly 83,000, 20% have a hit.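 Treatment: one concentration, 48 hours, 96-well format. Scoring: percent growth, with anything below 10 considered active.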 Values without a mark were called inactive. The source made the active and inactive calls.
# Legend:
# Assay in all cases: NCI-60 one-dose screen, 48 h (100 = growth as untreated, 0 = no growth, -100 = all killed)
# Details in all cases: 10 µM unless noted
# DU-145 prostate = system: DU-145 prostate
# K-562 leukemia = system: K-562 leukemia
# MALME-3M melanoma = system: MALME-3M melanoma
# MDA-MB-231 breast = system: MDA-MB-231 breast
# RXF 393 renal = system: RXF 393 renal
# SF-268 CNS = system: SF-268 CNS
# SF-295 CNS = system: SF-295 CNS
# SF-539 CNS = system: SF-539 CNS
# UACC-257 melanoma = system: UACC-257 melanoma
# M14 melanoma = system: M14 melanoma
# HCT-15 colon = system: HCT-15 colon
# HT29 colon = system: HT29 colon
# SNB-75 CNS = system: SNB-75 CNS
# SNB-19 CNS = system: SNB-19 CNS
# U251 CNS = system: U251 CNS
# PC-3 prostate = system: PC-3 prostate
# SK-MEL-5 melanoma = system: SK-MEL-5 melanoma
# UACC-62 melanoma = system: UACC-62 melanoma
# LOX IMVI melanoma = system: LOX IMVI melanoma
# SK-MEL-28 melanoma = system: SK-MEL-28 melanoma
SMILES,growth (DU-145 prostate),growth (K-562 leukemia),growth (MALME-3M melanoma),growth (MDA-MB-231 breast),growth (RXF 393 renal),growth (SF-268 CNS),growth (SF-295 CNS),growth (SF-539 CNS),growth (UACC-257 melanoma),growth (M14 melanoma),growth (HCT-15 colon),growth (HT29 colon),growth (SNB-75 CNS),growth (SNB-19 CNS),growth (U251 CNS),growth (PC-3 prostate),growth (SK-MEL-5 melanoma),growth (UACC-62 melanoma),growth (LOX IMVI melanoma),growth (SK-MEL-28 melanoma)
COc1cc(/C=C2\CN(S(=O)(=O)c3ccc(C)cc3)C/C(=C\c3cc(CN4CCCCC4)c(O)c(OC)c3)C2=O)cc(CN2CCCCC2)c1O,-88.1% (active),-24.2% (active),-82.4% (active),-73.1% (active),-72.1% (active),-61.1% (active),-74.7% (active),-84.8% (active),-89.6% (active),-89% (active),-86.1% (active),-66.5% (active),-83.9% (active),-57.7% (active),-89.6% (active),-39.9% (active),-88.9% (active),-63.5% (active),-74.5% (active),-85.8% (active)
COc1ccc(-c2cn(-c3ccc(Cl)cc3)c(SCC(=O)c3ccc([N+](=O)[O-])cc3)n2)cc1,102%,102%,87.9%,80%,54.1%,73.1%,75.3%,82.5%,99.6%,92.4%,92.7%,89.6%,39%,52.3%,60.6%,73.7%,88.2%,68.7%,89.1%,95.8%
COc1cc2c3c(n(CCCCNCCCn4c5c(c6cc(OC)c(OC)cc6c4=O)C(=O)c4cc6c(cc4-5)OCO6)c(=O)c2cc1OC)-c1cc2c(cc1C3=O)OCO2,99.1%,85.7%,81.8%,90.4%,107%,89.5%,99.9%,92.8%,94.8%,96.3%,99.6%,93.3%,91%,102%,91.6%,93%,102%,96.8%,95.2%,109%
OC(c1ccccc1)(c1ccccc1)c1ccccc1-c1ccccc1,96.2%,96.5%,120%,84.4%,103%,90.6%,109%,112%,101%,99.4%,90.7%,73.4%,94.1%,94%,92.8%,86%,96.4%,79.2%,87.2%,109%
Cc1ncc(C(=O)Nc2ccc(CN3CCN(C)CC3)c(C(F)(F)F)c2)cc1C#Cc1cnc(N)c2ccncc12,-50.5% (active),-32.5% (active),-72.9% (active),-47.9% (active),-87.7% (active),-37.5% (active),-45.4% (active),-86.6% (active),-75.2% (active),-63.7% (active),-31.8% (active),-44.8% (active),-67.7% (active),-45.6% (active),-92.7% (active),-50.6% (active),-90.8% (active),-83.8% (active),-93.3% (active),-81.3% (active)
COc1ccc(C2=Nc3c/c(=C\c4c(O)[nH]c5cc(Cl)ccc45)ccc3=N2)cc1,76.8%,48.8%,72.6%,69.2%,38.1%,89.7%,57.9%,64.8%,74.5%,50.5%,55.8%,39.8%,41.6%,95.1%,74.3%,43.3%,60.7%,67.5%,90.6%,47%
COc1ccc(NC(=O)c2ccc(C(=O)Nc3ccc(OC)cc3OC)cc2)c(OC)c1,94.6%,110%,84.5%,53.1%,40.5%,29.7%,57.3%,35.8%,90.6%,79.8%,81.4%,90%,-39.3% (active),50.9%,46.3%,75.9%,96.7%,73.8%,71.8%,101%
Cc1ccc(-c2nc(C#N)c(S(=O)(=O)NCCO)o2)cc1,90%,29.8%,75.5%,75.6%,56.6%,87.4%,101%,46.6%,71.4%,32.5%,41.8%,24.2%,105%,88.3%,74%,61.7%,75%,60.3%,46.4%,70.7%
COc1ccc(C(C)=O)cc1S(N)(=O)=O,106%,104%,99.3%,103%,102%,101%,94.6%,104%,91.9%,95%,107%,86%,101%,99.7%,98.6%,85.7%,104%,94.7%,106%,106%
Cc1c(Cl)cccc1C(=O)Nc1nc2c(s1)CN(C(=O)Nc1cccc(C(F)(F)F)c1)CC2,16.8%,11.2%,44.5%,32.3%,-7.27% (active),35.2%,26%,-26.9% (active),55.7%,18.2%,11.8%,1.39% (active),6.15% (active),36.7%,22.2%,6.43% (active),2.35% (active),27.8%,18.9%,44.4%
CN(C)c1ccc(-c2cc(-c3ccc(Nc4nc(Nc5ccc(Cl)cc5)nc(Nc5ccc(Cl)cc5)n4)cc3)nc(N)c2C#N)cc1,95.8%,68.4%,81.8%,77.4%,37.1%,94.9%,64%,77.9%,99.1%,71.4%,75.9%,80.3%,83.8%,97.8%,63.3%,57.7%,66.7%,91%,72.7%,88.7%
C=CCN=C(N)SCCCCCCSC(N)=NCC=C,107%,79.2%,98.7%,94.8%,109%,95%,97.3%,99.6%,87.8%,92.4%,96.4%,73.2%,98.8%,102%,87.4%,68.5%,101%,87.5%,93.1%,103%
N#Cc1c(-c2ccccc2)c(C#N)c2c(C#N)c(N)nn2c1N,78.6%,6.77% (active),39.6%,33.6%,69.8%,56.3%,33.4%,37.2%,51.1%,32.9%,24.3%,8.55% (active),52.1%,38.1%,20.3%,50.5%,24.7%,19.6%,35.6%,56.8%
O=C1c2cccnc2C(=O)c2c1c(C(=O)OCCCN1CCCCC1)c1ccccn21,-86.8% (active),-28.5% (active),-78.2% (active),-8.94% (active),-64.2% (active),-15.3% (active),-13.9% (active),-9.46% (active),-38.4% (active),-83.5% (active),-55.5% (active),-24.2% (active),-88.7% (active),-38.2% (active),-31% (active),-18.2% (active),-96.2% (active),-51.2% (active),-67.2% (active),-20.3% (active)
CCCCCCCC/C=C\CCCCCCCCOc1ccc(CC(=O)NCC[N+](C)(C)C)cc1,75.6%,55.1%,70.2%,67.4%,-21.8% (active),68.6%,77.8%,66.8%,79.7%,63.7%,60.4%,24.5%,34.6%,13.4%,16.9%,4.88% (active),87.3%,61.3%,83.2%,91.7%
